Measurements from PubChem BioAssay (NCI).
This is part of a sample that, as a whole, favours compounds with a hit. Of some 83,000 tested, about 20% had one in any assay.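 Interpretation: 100, growth as untreated; towards 0, rising growth inhibition; 0, no net growth; 0 to -100, cell death. Compounds scoring below 10 were considered active.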 Active and inactive are the calls of the source.

tested on: OVCAR-5 ovarian; experiment: NCI-60 one-dose screen, 48 h (100 = growth as untreated, 0 = no growth, -100 = all killed); settings: 10 µM unless noted

Compound | growth
O=C1OCC2=C1C(c1ccccc1)c1cc3c(cc1N2)OCO3 (stereo not given) | 43.5% (inactive)
COc1cc(/C=C\c2cc(OC)c(OC)c(OC)c2)cc(N/C=C\C(=O)c2cc(OC)c(OC)c(OC)c2)c1OC | 31.8% (inactive)
Cc1ccc(S(=O)(=O)C(Cl)(Cl)Cl)cc1 | 96.8% (inactive)
CCOC(=O)c1c(C)n(Cc2ccccc2)c2cc(CN(C)C)c(O)cc12 | 69.3% (inactive)
CCCCCCCCCCCCCCCCCCOc1ccccc1COP(=O)(O)OOCC[N+](C)(C)C | 40.5% (inactive)
CC12CCC3C(C=CC4=C(N)C(=O)CCC43C)C1CCC2=O (stereo not given) | 108% (inactive)
CNC(=O)Oc1ccc(N(C)C)cc1C(C)C | 99.8% (inactive)
C=CC[n+]1ccc(-c2cc[n+](CC=C)cc2)cc1 | 126% (inactive)
CCC1CC(O)c2c(O)c3c(c(O)c2C1O)C(=O)c1cccc(O)c1C3=O (stereo not given) (tested in a mixture with another compound) | -78.2% (active)
ClC1=C(Cl)C(Cl)(C2(Cl)C(Cl)=C(Cl)C(Cl)=C2Cl)C(Cl)=C1Cl | 16.1% (inactive)
O=c1[nH]cc(N(CCCl)CCCl)c(=O)[nH]1 | 70.1% (inactive)
Cn1cc(C=O)c2nccnc21 | 120% (inactive)
CN1CC(=O)N(O)C1(C)c1cccnc1 (stereo not given) | 95.6% (inactive)
CC1=C([Te]c2ccc(O)cc2)C(=O)c2ccccc2C1=O | 11.8% (inactive)
COC(=O)[C@@H](C)C[C@H](Cc1ccccc1)NC(=O)c1csc([C@@H](C[C@H](C(C)C)N(C)C(=O)[C@@H](NC(=O)[C@H]2CCCCN2C)c2ccc(F)cc2)OC(C)=O)n1 | 20.7% (inactive)
CC[C@H](C)[C@H](NC(=O)C12CC(NC(C)=O)(C1)C2)C(=O)N(C)[C@H](C[C@@H](OC(C)=O)c1nc(C(=O)N[C@@H](Cc2ccccc2)C[C@H](C)C(=O)OC)cs1)C(C)C | 44% (inactive)
CC(=O)/C=C/c1ccc2c(c1)OCO2 | 106% (inactive)
C[CH2][Sn]([Cl])([Cl])[CH2]C.Oc1ccccc1C=NCCN=Cc1ccccc1O | 104% (inactive)
CN1CCCCC1C(C)(O)c1ccccc1 (stereo not given) | 94.2% (inactive)
COc1ccc2c(c1)c(C1(O)CC(CSC#N)OC1=O)cn2C(=O)c1ccc(Cl)cc1 (stereo not given) | 99.4% (inactive)

tested on: OVCAR-4 ovarian; experiment: as above; settings: 10 µM unless noted

Compound | growth
CC(C)(C)C(=O)OCOP(=O)(NCc1ccccc1)C1CCCN(O)C1=O (stereo not given) | 19.9% (inactive)
CCOC(=S)S[C@H]1C[C@@H]2[C@H](CC[C@]3(C)C(=O)CC[C@@H]23)[C@@]2(C)CCC(=O)C=C12 | 106% (inactive)
CC1(C)N=C(N)N=C(N)N1c1ccc(CCC(=O)Nc2ccc(S(=O)(=O)F)cc2)c(Cl)c1 | 52.9% (inactive)
Cc1c2cc(Cl)c3ccccc3c2c[n+]2ccccc12 | 30.3% (inactive)
CC12CCC3C(CCC4=CC(=O)CCC43CF)C1CCC2=O (stereo not given) | 98.8% (inactive)
O=C1OCC2=C1C(c1ccccc1)c1cc3c(cc1N2)OCO3 (stereo not given) | 41.4% (inactive)
Cc1ccc(S(=O)(=O)C(Cl)(Cl)Cl)cc1 | 105% (inactive)
c1ccc(COc2ccc3[nH]cc(CCN(Cc4ccccc4)Cc4ccccc4)c3c2)cc1 | 95.4% (inactive)
CCOC(=O)c1c(C)n(Cc2ccccc2)c2cc(CN(C)C)c(O)cc12 | 68.1% (inactive)
Clc1ccc(CSC(Cn2ccnc2)c2ccc(Cl)cc2Cl)cc1 (stereo not given) | 25.9% (inactive)
CCCCCCCCCCCCCCCCCCOc1ccccc1COP(=O)(O)OOCC[N+](C)(C)C | 34.6% (inactive)
CC12CCC3C(C=CC4=C(N)C(=O)CCC43C)C1CCC2=O (stereo not given) | 62% (inactive)
CCC1CC(O)c2c(O)c3c(c(O)c2C1O)C(=O)c1cccc(O)c1C3=O (stereo not given) (tested in a mixture with another compound) | -21.6% (active)
O=c1[nH]cc(N(CCCl)CCCl)c(=O)[nH]1 | 105% (inactive)
CC1=C([Te]c2ccc(O)cc2)C(=O)c2ccccc2C1=O | -32.9% (active)
C[C@@H]1O[C@@H](O[C@H]2C[C@@H](O)[C@]3(CO)C4C(CC[C@]3(O)C2)[C@@]2(O)CC[C@H](C3=CC(=O)OC3)[C@@]2(C)C[C@H]4O)[C@H](O)[C@H](O)[C@H]1O (stereo not given in full) | -24.3% (active)
CC(=O)/C=C/c1ccc2c(c1)OCO2 | 104% (inactive)
CN1CCCCC1C(C)(O)c1ccccc1 (stereo not given) | 99.8% (inactive)

tested on: SK-OV-3 ovarian; experiment: as above; settings: 10 µM unless noted

Compound | growth
CC(C)(C)C(=O)OCOP(=O)(NCc1ccccc1)C1CCCN(O)C1=O (stereo not given) | 59.7% (inactive)
CCCc1cc(O)c2c3c(c(=O)oc2c1)CN(C)CC3 | 26.8% (inactive)
Nc1c(F)cc(-c2nc3cc(F)ccc3[se]2)cc1F | 61.4% (inactive)
Clc1ccc(COC(Cn2ccnc2)c2ccc(Cl)cc2Cl)cc1 (stereo not given) | 91.2% (inactive)
Fc1ccc2c(c1)c(-c1nc(-c3c[nH]c4ncccc34)cs1)cn2CCCCN1CCCCC1 | -72.6% (active)
COc1ccc2nc(NC(=O)COc3cc(/C=C\c4cc(OC)c(OC)c(OC)c4)ccc3OC)sc2c1 | 8.6% (active)
Oc1c(CCl)cc(Cl)cc1CCl | 107% (inactive)
COc1cc([C@@H]2c3cc4c(cc3[C@H](OC(C)=O)[C@H]3COC(=O)[C@H]23)OCO4)cc(OC)c1OC | 39.3% (inactive)
CCOC(=S)S[C@H]1C[C@@H]2[C@H](CC[C@]3(C)C(=O)CC[C@@H]23)[C@@]2(C)CCC(=O)C=C12 | 108% (inactive)
CC1(C)N=C(N)N=C(N)N1c1ccc(CCC(=O)Nc2ccc(S(=O)(=O)F)cc2)c(Cl)c1 | 64.5% (inactive)
Cc1c2cc(Cl)c3ccccc3c2c[n+]2ccccc12 | 66.6% (inactive)
COc1cc(NC(C)CCCNC2CN3CCC2CC3)c2ncccc2c1 (stereo not given) | 93.4% (inactive)
COC(=O)[C@@H](C)C[C@H](Cc1ccccc1)NC(=O)c1csc([C@@H](C[C@H](C(C)C)N(C)C(=O)[C@@H](NC(=O)C23CC(NC(C)=O)(C2)C3)C2CC2)OC(C)=O)n1 | 78.9% (inactive)
CC12CCC3C(CCC4=CC(=O)CCC43CF)C1CCC2=O (stereo not given) | 120% (inactive)
O=C1OCC2=C1C(c1ccccc1)c1cc3c(cc1N2)OCO3 (stereo not given) | 2.36% (active)
COc1cc(/C=C\c2cc(OC)c(OC)c(OC)c2)cc(N/C=C\C(=O)c2cc(OC)c(OC)c(OC)c2)c1OC | 21.3% (inactive)
Cc1ccc(S(=O)(=O)C(Cl)(Cl)Cl)cc1 | 82.5% (inactive)
c1ccc(COc2ccc3[nH]cc(CCN(Cc4ccccc4)Cc4ccccc4)c3c2)cc1 | 91.2% (inactive)
CCOC(=O)c1c(C)n(Cc2ccccc2)c2cc(CN(C)C)c(O)cc12 | 70.4% (inactive)

Compound | growth
Clc1ccc(CSC(Cn2ccnc2)c2ccc(Cl)cc2Cl)cc1 (stereo not given) | 71.9% (inactive)
CCCCCCCCCCCCCCCCCCOc1ccccc1COP(=O)(O)OOCC[N+](C)(C)C | 36.2% (inactive)
CC12CCC3C(C=CC4=C(N)C(=O)CCC43C)C1CCC2=O (stereo not given) | 120% (inactive)
CNC(=O)Oc1ccc(N(C)C)cc1C(C)C | 105% (inactive)
C=CC[n+]1ccc(-c2cc[n+](CC=C)cc2)cc1 | 108% (inactive)
CCC1CC(O)c2c(O)c3c(c(O)c2C1O)C(=O)c1cccc(O)c1C3=O (stereo not given) (tested in a mixture with another compound) | 11.1% (inactive)
ClC1=C(Cl)C(Cl)(C2(Cl)C(Cl)=C(Cl)C(Cl)=C2Cl)C(Cl)=C1Cl | 87.1% (inactive)
O=c1[nH]cc(N(CCCl)CCCl)c(=O)[nH]1 | 93.3% (inactive)
Cn1cc(C=O)c2nccnc21 | 101% (inactive)
CN1CC(=O)N(O)C1(C)c1cccnc1 (stereo not given) | 91.6% (inactive)
CC1=C([Te]c2ccc(O)cc2)C(=O)c2ccccc2C1=O | -15.5% (active)
COC(=O)[C@@H](C)C[C@H](Cc1ccccc1)NC(=O)c1csc([C@@H](C[C@H](C(C)C)N(C)C(=O)[C@@H](NC(=O)[C@H]2CCCCN2C)c2ccc(F)cc2)OC(C)=O)n1 | 21.2% (inactive)
C[C@@H]1O[C@@H](O[C@H]2C[C@@H](O)[C@]3(CO)C4C(CC[C@]3(O)C2)[C@@]2(O)CC[C@H](C3=CC(=O)OC3)[C@@]2(C)C[C@H]4O)[C@H](O)[C@H](O)[C@H]1O (stereo not given in full) | -88.2% (active)
CC[C@H](C)[C@H](NC(=O)C12CC(NC(C)=O)(C1)C2)C(=O)N(C)[C@H](C[C@@H](OC(C)=O)c1nc(C(=O)N[C@@H](Cc2ccccc2)C[C@H](C)C(=O)OC)cs1)C(C)C | 27% (inactive)
CC(=O)/C=C/c1ccc2c(c1)OCO2 | 106% (inactive)
C[CH2][Sn]([Cl])([Cl])[CH2]C.Oc1ccccc1C=NCCN=Cc1ccccc1O | 101% (inactive)
CN1CCCCC1C(C)(O)c1ccccc1 (stereo not given) | 97.8% (inactive)
COc1ccc2c(c1)c(C1(O)CC(CSC#N)OC1=O)cn2C(=O)c1ccc(Cl)cc1 (stereo not given) | 109% (inactive)
